Source: PubChem BioAssay (Tox21)
Activity calls are given as the source filed them. Calls come from the whole dose curve; as a rule, active = well fitted curve in the direction sought with a large enough effect in the repeat runs; inconclusive = weak or mixed curves; inactive = flat fitted curve, though single readings scatter.

assay: qHTS assay to test for compound auto fluorescence at 590 nm (red) in HEK293 cell free culture (AID 720683); conditions: cell-free medium autofluorescence, Ex540/Em590 red; series mostly up to 91.3 µM; fluorescence, % of fluorescent control: at the top concentration
Description: U.S. Tox21 Program National Center for Advancing Translational Sciences [NCATS] NIH Chemical Genomics Center [NCGC] U.S. Environmental Protection Agency [EPA] National Institutes of Environmental Health Sciences [NIEHS] National Toxicology Program [NTP] U.S. Food and Drug Administration [FDA] Tox21 Assay Overview: Compound auto fluorescence often interferes with screening of the compound library against various biological targets and signaling pathways. Some of these compounds may have fluorophoric properties. Such properties may interfere with the assay outputs resulting in false positives and/or negatives. To decrease such complications and ensure the compound activities are relevant in terms of biological response, the Tox21 10K compound library was screened for auto fluorescence. From the fluorophores used as reporter signals in our screening assays, the auto fluorescence equivalencies of compounds against three fluorophores have been evaluated: Triamterene, Fluorescein and Rose Bengal sodium for blue, green and red fluorescence, respectively. The fluorescence intensities were measured using Excitation/Emission wavelengths at 405/460nm, 485/535nm and 540/590nm for blue, green and red labels, respectively. This assay includes the red fluorescence data.
Tox21 Assay Protocol Summary: 5 uL of culture medium (DMEM containing 10% FBS) per well was dispensed into black wall/clear bottom 1536-well plates using a Multidrop Combi Dispenser (ThermoFisher Scientific, Waltham, MA). After 23 nL compound or DMSO vehicle was transferred into assay plate by a pintool work station (Kalypsys, San Diego, CA), fluorescence intensities in the assay plates were measured by an Envision (PerkinElmer, Shelton, CT) plate reader using three labels for measuring blue, green and red fluorescence at […] 460, 535 and 590nm respectively.
% is set by controls: 0 for no effect and ±100 for the full control effect.

Row | SMILES | fluorescence, % of fluorescent control | Potency
1 | C=CC1CC2C=CC1C2 (stereo not given) | -0.0067% (inactive) | –
2 | NC(N)=NCCC[C@H](N)C(=O)O | -0.553% [at 46 µM] (inactive) | –
3 | CN(C)c1ccc(/C=C/c2ccc([N+](=O)[O-])cc2)cc1 | -0.187% [at 3.72 µM] (inactive) | –
4 | O=C1CCC(=O)O1 | 0.283% (inactive) | –
5 | O=C(Nc1ccccc1)c1ccccc1O | -0.348% (inactive) | –
6 | CCCCCCCCCCCCCCOS(=O)(=O)O | -0.0059% (inactive) | –
7 | CC(C)=CCC/C(C)=C/CC/C(C)=C/CO | -0.188% (inactive) | –
8 | Cc1[nH]c(C)c(Cl)c(=O)c1Cl | 0.0523% [at 46 µM] (inactive) | –
9 | O=C1[C@H]2CCCC[C@H]2C(=O)N1CCCCN1CCN(c2nsc3ccccc23)CC1 | 0.249% [at 46 µM] (inactive) | –
10 | C[N+](C)(C)CCOC(=O)CCC(=O)OCC[N+](C)(C)C | -0.732% [at 46 µM] (inactive) | –
11 | Cc1nn(C)c(Oc2ccccc2)c1/C=N/OCc1ccc(C(=O)OC(C)(C)C)cc1 | -0.532% (inactive) | –
12 | CC1=CC[C@H](C(C)C)C=C1 | -0.128% (inactive) | –
13 | CC(C)C[C@H]1C(=O)N2CCC[C@H]2[C@]2(O)O[C@](NC(=O)[C@@H]3C=C4c5cccc6[nH]c(Br)c(c56)C[C@H]4N(C)C3)(C(C)C)C(=O)N12 | – | inactive
14 | C#C[C@]1(O)CC[C@H]2[C@@H]3CCc4cc(OC5CCCC5)ccc4[C@H]3CC[C@@]21C | -0.394% [at 46 µM] (inactive) | –
15 | O=C(O)c1ccccc1Cl | -0.172% (inactive) | –
16 | Nc1cccc([N+](=O)[O-])c1 | -0.0039% (inactive) | –
17 | CCCCCCCCCc1ccc(OCCOCCO)cc1 | – | inactive
18 | ClCCOCCOCCCl | 0.0243% (inactive) | –
19 | CCO[C@H](Cc1ccc(OCCc2ccc(OS(C)(=O)=O)cc2)cc1)C(=O)O | 0.122% [at 46 µM] (inactive) | –
20 | c1ccc(C(O[C@H]2CCCN(CCc3ccc4c(c3)OCO4)C2)c2ccccc2)cc1 | 0.297% [at 46 µM] (inactive) | –

Row | SMILES | fluorescence, % of fluorescent control | Potency
21 | Nc1c(CC(=O)O)cccc1C(=O)c1ccc(Br)cc1 | -0.0099% [at 46 µM] (inactive) | –
22 | O=C1OC(=O)C2C3C=CC(C3)C12 (stereo not given) | -0.0348% (inactive) | –
23 | OCc1cc(C(O)CNCCCCCCOCCCCc2ccccc2)ccc1O (stereo not given) | – | inactive
24 | CC(=O)c1ccc2c(c1)N(CCCN(C)C)c1ccccc1S2 | -0.0325% [at 18.6 µM] (inactive) | –
25 | COc1ccc(-c2nc3ccc(C4=NNC(=O)CC4C)cc3[nH]2)cc1 (stereo not given) | -0.0123% [at 46 µM] (inactive) | –
26 | O=CC1CC=CCC1 (stereo not given) | 0.0394% (inactive) | –
27 | CCOc1ccc(N)c([N+](=O)[O-])c1 | -0.095% (inactive) | –
28 | Nc1cc(C(=O)O)c(O)c(S(=O)(=O)O)c1 | -0.311% (inactive) | –
29 | Cc1oc2c(NC(=O)c3c(Cl)cccc3Cl)cccc2c1C(C)(C)O | -0.203% (inactive) | –
30 | CC1(c2ccccc2)OC(C(=O)O)=CC1=O (stereo not given) | -0.473% [at 46 µM] (inactive) | –
31 | Cc1cc(N)c2cc(NC(=O)Nc3ccc4nc(C)cc(N)c4c3)ccc2n1 | 0.268% [at 46 µM] (inactive) | –
32 | CC(=O)[O][Al][O]C(C)=O | – | inactive
33 | CCC(C)c1cc(C(C)(C)C)c(O)c(C(C)(C)C)c1 (stereo not given) | -0.071% (inactive) | –
34 | CCOC(=O)COC(=O)c1cc(Oc2ccc(C(F)(F)F)cc2Cl)ccc1[N+](=O)[O-] | 0.0501% (inactive) | –
35 | CC(C)(O)c1ccc(CNC(=O)c2cccnc2Oc2ccc(F)cc2)cc1 | -0.0546% (inactive) | –
36 | CCCCO | – | inactive
37 | Cn1c(=O)cc(Oc2ccc(F)cc2F)c2cnc(NCC(C)(C)O)nc21 | 0.0876% (inactive) | –
38 | CCOC(=O)c1cccnc1 | 0.0905% [at 46 µM] (inactive) | –
39 | CN(C)CCN(Cc1ccc(Cl)cc1)c1ccccn1 | -0.237% [at 18.6 µM] (inactive) | –
40 | O=C(OCCc1ccccc1)c1ccccc1 | -0.331% (inactive) | –
